Several values for one entry are separate records, joined by “and”; a condition that tells them apart may be missing. Equal entries are not always repeated. Structures can show the parent of a compound that is named as a salt. ± gives the standard deviation of the averaged measurements.
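Note: End-point A600 read in BHI broth at 37 °C with 2% DMSO, inhibition computed as (1 − OD with compound plus ceftriaxone ÷ OD with ceftriaxone only) × 100.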

The assay relates to Listeria monocytogenes 10403S. Put plainly: growth inhibition relative to ceftriaxone-alone control; higher = stronger potentiation of ceftriaxone growth inhibition. Particulars: 10 µM; ceftriaxone 1 ug/ml; 12 h.
Consider `CCCNc1cccc(-n2ncc3c(N/N=C/c4ccncc4)ncnc32)c1`, for which the growth inhibition is -6.32 ± 14%. Turning to `O=C(Nc1n[nH]c2nc(-c3ccco3)c(Br)cc12)C1CC1`, the growth inhibition is -3.36 ± 3.1%. On to `COc1ccc(S(=O)(=O)N(C(C)=O)c2ccccc2/C=C/c2cc[n+]([O-])cc2)cc1`, for which the growth inhibition turned out to be 13.3 ± 8.8%.

With `CC(=O)NCC(=O)N1[C@@H]2CC[C@H]1c1ccc(Nc3ncc(C(F)(F)F)c(NC4CCC4)n3)cc12`, the growth inhibition was determined as 52 ± 46%. Take `C#Cc1cccc(Nc2ncnc3cc(OCCOC)c(OCCO)cc23)c1`: the growth inhibition was 19.2% and 5.86%. In the case of `COc1cc2ncn(-c3cc(OCc4ccccc4S(C)(=O)=O)c(C#N)s3)c2cc1OC` it was 12.7 ± 3%; in that of `CCCN1CCCC(c2ccc(Nc3nc(Nc4cc(F)ccc4C(N)=O)c4cc[nH]c4n3)c(OC)c2)C1` (centres undefined), 1.46 ± 6.2%. In the case of `Nc1ncnc2occ(-c3ccc(NC(=O)Nc4cccc(C(F)(F)F)c4)cc3)c12` it was -12.9 ± 3.5%; in that of `NS(=O)(=O)c1ccc(N/N=C2\C(=O)Nc3ccc(C(=O)NCCc4c[nH]cn4)cc32)cc1`, 14.1 ± 4.2%; in that of `Fc1cccc(COc2ccc(Nc3ncnc4sc(-c5ccco5)cc34)cc2Cl)c1`, 6.89 ± 3.7%. With `Nc1ncnc2c1c(-c1cccc(OCc3ccccc3)c1)cn2C1CC(CN2CCCC2)C1` (centres undefined) the figure was 61.4 ± 52%; with `COc1ccc(-c2ccc3c(NC(=O)C4CC4)n[nH]c3n2)cc1`, -7.27 ± 8.3%. As for `COC(=O)c1ccc2c(c1)C(=Cc1cc(Br)c(O)c(Br)c1)C(=O)N2`, the growth inhibition was 12.4 ± 1.5%. In the case of `CS(=O)(=O)CCNCc1ccc(-c2ccc3ncnc(Nc4ccc(OCc5ccccc5)cc4)c3c2)o1` it was -2.04 ± 4.2%; in that of `CNC(=O)c1cc(Oc2ccc(NC(=O)Nc3ccc(Cl)c(C(F)(F)F)c3)cc2)ccn1` [Sorafenib (Nexavar)], 98.7 ± 1.8%; in that of `C#Cc1cccc(Nc2ncnc3cc(OCCOC)c(OCCOC)cc23)c1` [Erlotinib HCl], 18.6 ± 18%.

`COC(=O)Nc1nc2cc(Oc3ccc(NC(=O)Nc4cccc(C(=O)O)c4)cc3)ccc2[nH]1`: the growth inhibition is 7.27 ± 7.2%.

Turning to `Cc1nc(NC(=O)N2CCC[C@H]2C(N)=O)sc1-c1ccnc(C(C)(C)C(F)(F)F)c1`, the growth inhibition is 24.9 ± 21%. In the case of `Fc1ccc(-c2ncn(C3CCNCC3)c2-c2ccnc(Oc3ccc(Oc4ccccc4)cc3)n2)cc1` it was 12.2 ± 24%. In the case of `O=C1NC(=O)C(N2CCc3ccccc32)=C1c1ccc(Cl)cc1` it was 14.5 ± 6%; in that of `CCn1c(-c2nonc2N)nc2c(C#CC(C)(C)O)nc(OC[C@@H](N)c3ccccc3)cc21`, 71.3 ± 3.1%. With `CN(C)c1cc2c(Nc3ccc4c(cnn4Cc4ccccc4)c3)ncnc2cn1` the figure was -7.88 ± 0.099%. On to `CC1=C(C(=O)Nc2cc(Cl)c3[nH]ncc3c2)C(c2ccc(C(F)(F)F)cc2)CC(=O)N1` (centres undefined), for which the growth inhibition is -4.67 ± 5.5%. In the case of `Cc1cc(Nc2cc(N3CCN(C)CC3)nc(/C=C/c3ccccc3)n2)n[nH]1` it was 85.7 ± 18%. As for `CNC(=O)c1ncccc1Nc1nc(Nc2cc3c(cc2OC)CCCN3C(=O)CN(C)C)nc2[nH]ccc12`, the growth inhibition was -2.03 ± 1.3%. In the case of `Cn1c(-c2nonc2N)nc2cnccc21`, the growth inhibition was -5.76 ± 4.5%. With `N#Cc1ccc(Oc2nccc(-c3c(-c4ccc(F)cc4)ncn3C3CCNCC3)n2)cc1` the figure was -15.2 ± 18%; with `O=C1NCCc2[nH]c(-c3ccncc3)cc21`, 22.8 ± 14%.

Turning to `CCc1nccc2c1nc(-c1nonc1N)n2CC`, the growth inhibition was -8.48 ± 4.8%.

Turning to `COc1ccc2c(OCc3nnc4ccc(-c5ccccc5)nn34)ccnc2c1`, the growth inhibition was 11.6 ± 13%.

With `CC(=O)Nc1cccc(C#Cc2cncnc2Nc2ccc(OCc3cccc(F)c3)c(Cl)c2)n1`, the growth inhibition was -0.967 ± 4.2%. In the case of `CCNC(=O)O[C@H]1CN[C@H](C#Cc2cc3ncnc(Nc4ccc(OCc5cccc(F)c5)c(Cl)c4)c3s2)C1` it was 27.1 ± 33%; in that of `O=C(NC1CCNCC1)c1n[nH]cc1NC(=O)c1c(Cl)cccc1Cl`, 13.4 ± 5.9%.

`COc1cc(CCc2cc(NC(=O)c3ccc(N4CC(C)NC(C)C4)cc3)n[nH]2)cc(OC)c1` (centres undefined): the growth inhibition was determined as 38.3 ± 21%. In the case of `Cc1cc(Nc2cc(N3CCN(C)CC3)nc(Sc3ccc(NC(=O)C4CC4)cc3)n2)n[nH]1` [VX-680 (MK-0457, Tozasertib)] it was 52.7 ± 17%. In the case of `CN1CCC(n2cnc(-c3ccc(F)cc3)c2-c2ccnc(N)n2)CC1` it was -0.672 ± 2%; in that of `CO[C@H]1C[C@@H]2CC[C@@H](C)[C@@](O)(O2)C(=O)C(=O)N2CCCC[C@H]2C(=O)O[C@H]([C@H](C)C[C@@H]2CC[C@@H](OP(C)(C)=O)[C@H](OC)C2)CC(=O)[C@H](C)/C=C(\C)[C@@H](O)[C@@H](OC)C(=O)[C@H](C)C[C@H](C)/C=C/C=C/C=C/1C` [Deforolimus (Ridaforolimus)], 39.2 ± 14%. With `NCc1ccc(-c2nc(-c3ccc(Cl)c(O)c3)c(-c3ccncc3)[nH]2)cc1`, the growth inhibition was -9.88 ± 15%. For the compound `Cc1[nH]c(/C=C2\C(=O)Nc3ccc(S(=O)(=O)N(C)c4cccc(Cl)c4)cc32)c(C)c1C(=O)N1CCN(C)CC1`, the growth inhibition worked out at 51.3 ± 11%.

The values are drawn from the supplement of paper PMC5641865, “A screen for kinase inhibitors identifies antimicrobial imidazopyridine aminofurazans as specific inhibitors of the Listeria monocytogenes PASTA kinase PrkA” (The Journal of Biological Chemistry, 2017).
